The structures appear in SMILES notation. Out of some 6,200 compounds screened, about 2,900 (47%) were called active. So high a share suggests a set chosen from earlier hits. This is one part of the list. A number with no mark means an inactive call. No stated cut-off is given here; in the data, active means inhibition above about 50%; inactive means the rest.

The assay is described as follows: Mycobacterium tuberculosis growth inhibition, primary screen (AID 1259343). Conditions: inhibition: at 10 µM, active compounds read high; outcome: 10 uM.
In the case of `O=C(NCCC12CC3CC(CC(C3)C1)C2)C12CC3CC(CC(C3)C1)C2`, the inhibition was -25.6%. The value for `COc1ccc(CN2CCN(C(c3ccc(F)cc3)c3ccc(F)cc3)CC2)c(OC)c1OC` was 29.5%. The value for `COc1ccc(Nc2nc3c(C)cccn3c(=O)c2/C=N\Nc2ccccc2)cc1` was 88.8% (active); that for `O=C(O[C@@H]1Cc2c(O)cc(O)cc2O[C@@H]1c1ccc(O)c(O)c1)c1cc(O)c(O)c(O)c1` was 78.4% (active). The same measure for `CCN1CCc2c(sc(NC(C)=O)c2-c2nc3ccccc3s2)C1`: 79.4% (active). With `O=C(Cc1cc(-c2ccc(Cl)cc2)on1)NCCC1=CCCCC1`, the inhibition was 37.4%. The value for `C=CCSc1nc(N)c(C#N)c(CC)c1C#N` was 58.6% (active); that for `C=CCN1C(=O)C(=O)N(CC(=O)c2cc(C)n(CCCOC)c2C)C1=O` was -11.2%; that for `O=c1[nH]c2cc(Cl)ccc2c(O)c1-c1ccc(Oc2ccccc2)cc1` was 17.5%. `O=C(CCc1nnc(Cc2ccc(-c3ccccc3)cc2)o1)NCc1cccnc1`: the inhibition entry was “inactive”.

`N#Cc1ccc(Nc2ccc(Cl)cc2)cc1`: the inhibition is 3.65%. The same measure for `NC(CC1CCCC1)c1ccc(Oc2ccccc2)cc1` (configuration not stated): 79.5% (active). On to `CN(Cc1cnccn1)c1ccc(-c2nc(-c3cccc(Cl)c3)no2)cn1`, for which the inhibition was 80.1% (active). The same measure for `O=S(=O)(Nc1ccc(Br)cn1)c1ccc(Cl)cc1`: 77.7% (active); for `Cc1cc(NS(=O)(=O)c2cc(Cl)ccc2Cl)no1`: 43.7%; for `CN(C)C(=O)n1nnnc1Cc1ccc(-c2ccccc2)cc1`: 39.2%. Take `CCc1ccc(CN(C)C(=O)c2cc(COc3ccc(OC)cc3Cl)on2)nc1`: the inhibition is 73% (active). The same measure for `Cc1cc(C)cc(NC(=O)CSc2nc(=O)n3ccc(C)cc3n2)c1`: -10.5%. As for `COc1ccc(-c2cnnc(N3CCC(c4ccccc4Cl)C3)n2)cc1` (configuration not stated), the inhibition result was “inactive”. The value for `CCOC(=O)CNC(=O)CSc1ncnc2c1nnn2-c1ccc(OC)cc1` was -7.53%; that for `N#Cc1cccc(NC(=O)C2C3CC4CC(C3)CC2C4)c1` (configuration not stated) was 28.5%; that for `FC(F)(F)c1ccnn1-c1nc(-c2ccc(Br)cc2)cs1` was 16.4%. Turning to `CCOc1cccc(-c2cccc(-n3cnnc3)c2)c1`, the inhibition was 66% (active). On to `O=C(NS(=O)(=O)CCc1ccccc1)c1cccs1`, for which the inhibition was 57% (active). The same measure for `COc1ccc(CN2N=NC3C(=O)N(c4ccc(OC)c(Cl)c4)C(=O)C32)cc1` (configuration not stated): 83.8% (active). The value for `Cc1cc(NC(=O)c2cccs2)n(-c2nc(C)c(C)c(=O)[nH]2)n1` was 98.8% (active); that for `CC(c1ccco1)N(C)C(=O)NCCc1cc(F)ccc1F` (configuration not stated) was 21.2%. On to `O=C(NNC(=O)c1cc2cc(Cl)ccc2o1)c1cnccn1`, for which the inhibition was 101% (active). The value for `Cc1cc(NC(=O)C(C)Nc2ccc(Br)c(C)c2)on1` (configuration not stated) was 14%; that for `CCc1c(C)nc(-n2nc(C)cc2NC(=O)c2ccco2)[nH]c1=O` was 100% (active); that for `N#Cc1cccc(NC(=O)NCc2cc(F)cc(F)c2)c1` was -9.78%. On to `Cn1c2c(c3cc(-c4cccc5c4CCNC5)ccc31)CCCC2=O`, for which the inhibition is 10.9%. The value for `CCCC1CCC(c2ccc(C#N)c(=O)[nH]2)CC1` (configuration not stated) was 89.8% (active); that for `Cc1cc2c(=O)n(Cc3ccco3)c(SCC(=O)c3cccs3)nc2s1` was 85.2% (active). The value for `O=C1c2ccccc2C(=O)C1c1ccnc2ccccc12` was -13.4%; that for `Cc1ccnc(N2CCN(c3ncnc4scc(-c5ccc(F)cc5)c34)CC2)c1` was 3.93%. The same measure for `CC(NCC1(c2ccccc2)CCCC1)c1nnc(-c2ccccc2)o1` (configuration not stated): -0.11%; for `O=C(O)c1cc(-c2cccs2)nn1-c1ccc(Cl)c(Cl)c1`: 51.3% (active); for `O=C1NC(=O)C(=Cc2ccc(F)cc2)S1`: -10.1%. Regarding `COc1ccccc1-c1noc(CSc2nnc(-c3ccc4c(c3)OCO4)o2)n1`, the inhibition is 99% (active).

Take `Cc1csc(NC(=O)COc2c(C)cc(Cl)cc2C)n1`: the inhibition was 73.9% (active).

For `CC(Oc1ccc(-n2cnc(-c3ccccc3)c2)cc1)C(N)=O` (configuration not stated), the inhibition was 43.6%.

Turning to `Cc1ccc(Cn2ncc3c(N4CCN(CCOc5ccc(C)cc5)CC4)ncnc32)cc1`, the inhibition was 24.2%.

As to `O=S(=O)(NCCC1=CCCCC1)c1cccc2nonc12`, the inhibition was -1.1%. As for `CN(CCO)CC(O)Cn1c2ccc(Br)cc2c2cc(Br)ccc21` (configuration not stated), the inhibition was 69.2% (active). The same measure for `Cc1cc(C)c(C#N)c(N2CCN(Cc3ccc(Cl)cc3)CC2)n1`: 47.2%; for `Clc1ccc(Cl)c(SCCSc2ncn[nH]2)c1`: 23.3%. The value for `CC(Oc1ccc(F)cc1)c1n[nH]c(=S)o1` (configuration not stated) was -17.5%. The same measure for `N#CC1(NC(=O)COc2ccc(C(=O)c3ccc(F)cc3)cc2)CCCCC1`: 99.2% (active). Regarding `COc1ccc(Cc2n[nH]c(=S)o2)cc1`, the inhibition is 101% (active). The value for `O=S(=O)(Nc1ccc(Br)cc1Br)c1ccc(Cl)s1` was 86.1% (active); that for `O=C(NC(=S)Nc1cccc(C(F)(F)F)c1)c1ccc(Br)o1` was -5.04%; that for `COc1ccc(CC(=O)N(CC(=O)N2CCc3sccc3C2c2ccc(Cl)cc2Cl)Cc2ccc(F)cc2)cc1` (configuration not stated) was 3.26%. The value for `CN1CCC(CNc2ccc3ncc(-c4cccc(OC(F)(F)F)c4)n3n2)CC1` was 44.6%. The value for `CC(C)(C)C1CCN(c2ncnc(Oc3ccc(F)cc3)c2N)CC1` was 25.6%.

`COc1ccc(-c2csc(C(C#N)C(=O)CC3C=CCC3)n2)cc1` (configuration not stated): the inhibition was 79.7% (active).

On to `COCC(=O)Nc1nc2cc(C(F)(F)F)ccc2n1Cc1ccco1`, for which the inhibition was 62.6% (active). Take `Cc1cc(=O)[nH]c(-n2nc(C)cc2NC(=O)C2CCCC2)n1`: the inhibition is 98.1% (active). The same measure for `Nc1nn(C(=O)CC2CCCO2)cc1-c1cccc(Cl)c1` (configuration not stated): 83.6% (active). The value for `COc1ccc(-c2noc(CN3CCCC(C(=O)c4ccccc4)C3)n2)cc1` (configuration not stated) was 27.8%; that for `CC1CCc2sc(-c3nn(CN4CCN(c5cnccn5)CC4)c(=S)o3)cc2C1` (configuration not stated) was 95.3% (active). On to `CC(=NNC(=S)NC1CCCCC1)c1ccc(C)o1`, for which the inhibition is -13.8%. As for `O=[N+]([O-])c1cnc(Nc2ccccc2O)c([N+](=O)[O-])c1`, the inhibition is 26.1%. The same measure for `COc1ccnc(NC2CCC(c3ccccc3)CC2)n1` (configuration not stated): 68.9% (active); for `O=[N+]([O-])c1ccc(C=NNc2ccc(Cl)c(Cl)c2)o1`: 93.2% (active).

On to `Cc1ccc(F)c(OCc2nc(Cc3ccccc3F)no2)c1F`, for which the inhibition was 81.3% (active). The value for `COc1ccc(NC(=O)N2CCCC(C(=O)c3sccc3C)C2)cc1OC` (configuration not stated) was 23.7%. The value for `CC(C)c1ccc(NC(=O)C2CCS(=O)(=O)C2)cc1` (configuration not stated) was 75.6% (active); that for `C(=Nn1c(-c2ccc3c(c2)OCCO3)csc1=NCCc1ccccc1)c1ccccn1` was 30.9%; that for `N=c1oc2c([N+](=O)[O-])cc(N3CCCCC3)cc2cc1-c1nc2ccccc2s1` was 5.54%. The same measure for `COc1ccc(N2C(=O)C3N=NN(Cc4ccccc4C)C3C2=O)cc1Cl` (configuration not stated): -10.3%; for `c1cc(NC2CCCCCCC2)cc(-c2cnco2)c1`: 71.3% (active); for `Cn1c(=O)cc2c3c(cccc31)C(=O)c1ccccc1-2`: 11.1%. As to `CCCc1cc(=O)[nH]c(-n2nc(C)cc2NC(=O)Cc2ccc(OC)c(OC)c2)n1`, the inhibition was 98.9% (active). The same measure for `COc1ccc(OCc2nc(C(=O)N3CCC3c3ccc(F)cc3)co2)cc1` (configuration not stated): 28.5%. The same measure for `FC(F)(F)c1cccc(N2CCC(N=Cc3ccccc3C(F)(F)F)=N2)c1`: 50.2% (active); for `Cc1ccc(C2=CCN(C(=O)CNC(=O)C3CCCCC3)CC2)cc1`: 93.1% (active).

Regarding `O=C1OC2(CCCCC2)OC(=O)C1=CNc1ccc2ccccc2c1`, the inhibition is 48.9%. The value for `CC(C)C(=O)NC(=S)Nc1nc2ccc(Cl)cc2s1` was 13.7%; that for `Cc1nn(C(=O)C(C)N2C(=O)c3ccccc3C2=O)c(C)c1Br` (configuration not stated) was 14.3%; that for `COc1ccc(CCNc2ncnc3[nH]ncc23)cc1` was 8.19%.

Consider `O=C(Cn1ncc(Cl)c(Cl)c1=O)Nc1ccc2ccccc2c1`, for which the inhibition is 11%.

As to `CCOC(=O)c1c(NC(=O)c2c(F)c(F)c(F)c(F)c2F)sc2c1CCN(c1ccc(Cl)nc1)C2`, the inhibition was 61.8% (active). As for `O=C(Nc1ccc(-n2cccn2)cc1)C1CCCCN1Cc1cc2ccccc2[nH]1` (configuration not stated), the inhibition is 80.4% (active). The same measure for `Oc1ccc(Nc2nc(N3CCCC3)c3ccccc3n2)cc1`: 83.1% (active). The same measure for `Cc1ccccc1OCC(=O)N1CCOC(COc2cccc(C(F)(F)F)c2)C1` (configuration not stated): 6.21%; for `O=C(NCCc1ccc(F)cc1)c1ccc(-c2ccc3c(c2)OCO3)s1`: 66.8% (active); for `CC(NC(=O)c1cc(Br)ccc1O)c1ccccc1` (configuration not stated): 17.3%. With `CCOC(=O)C1=C(O)CSC1=Nc1ccc(Cl)cc1`, the inhibition is 16.2%.

As for `S=C(Nc1cccc(I)c1)NC1CCCCC1`, the inhibition was 93.2% (active). The value for `CC(C)NC(=O)NC(=O)COC(=O)C1CC1` was 23.7%; that for `c1ccc(CCCc2nc(-c3ccccn3)no2)cc1` was 30.6%; that for `O=c1ccc(-c2ccc(Cl)cc2)nn1Cc1ccccc1F` was 70.5% (active). The same measure for `O=C(Cc1cc(-c2cc3ccccc3o2)on1)Nc1cccc(F)c1`: 38.6%; for `Cc1cc(C2=NNC(=NC3CCCC3)SC2)c(C)n1Cc1ccco1`: 99.4% (active); for `O=C(Cc1c[nH]c2cccc(Br)c12)OCC1CC1`: -40.3%. The value for `CC1CCc2ccc(F)cc2N1S(=O)(=O)c1ccc(Cl)s1` (configuration not stated) was 30.3%; that for `O=C(c1ccno1)N1CCC(Cc2ccc(F)cc2)CC1` was 56.4% (active). For the molecule `O=C(O)c1cccnc1Nc1ccc(Cl)c(Cl)c1`, the inhibition was 63.9% (active). The same measure for `O=C(O)c1ccccc1CSc1ccc(N2CCCCC2)cc1`: 34.9%; for `CC1CCN(C(=O)Nc2ccc(Br)cc2)CC1`: 30.1%.

As for `CCCCc1nnc(-c2cc3ccccc3[nH]2)o1`, the inhibition was 18.4%. The value for `COc1cc(OC)cc(-c2cc3c(Nc4ccccn4)nccc3n2C)c1` was 57% (active); that for `CC(C)S(=O)(=O)c1ccc(C(=O)Nc2onc3c2CCC3)cc1` was 84.8% (active); that for `Cc1nc2c(OCc3cc(Cl)cc(Cl)c3)cccn2c1N(C)Cc1cccs1` was 82.7% (active).

As to `CN(C)C(=O)c1csc(-c2csc(NCC3CCC3)n2)c1`, the inhibition was 38.9%.

As for `O=C1C(=Cc2cc(Br)cs2)COc2ccccc21`, the inhibition is 63.5% (active).

For orientation: inhibition means the relative decrease from the control value, in per cent.

The values above are taken from PubChem BioAssay AID1259343 (VanderVen Lab, College of Veterinary Medicine, Cornell …, 2017).
